Measurements from PubChem BioAssay AID1159580 (chemical genetic matrix, 2015).
“And” between values parts separate entries of the source, which are not always exact repeats. Identical values can stand only once. Out of some 5,500 compounds screened, about 2,000 (36%) were called active. Not shown: some 18% with an inconclusive outcome. No stated cut-off is given here; in the data, active means normalized growth mostly below about 0.91 (no sharp cut-off); inconclusive means no clear call, values can overlap the other calls; inactive means mostly above about 0.92. The list shows a part of the results.

Assay: chemical genetic growth profiling, strain panel (AID 1159580);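 further: tested at 20 µM; growth read once vehicle control cultures reached saturation at 30 °C; 1 = growth at the plate median or of vehicle wells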
Conditions: growth OD

Measured: normalized growth

CC(=O)N1CCCC1C(=O)O (configuration not stated)
inactive: S. cerevisiae deletion strains, locus YAL013W, strain DEP1, stronger effect = lower value 1.01 | S. cerevisiae deletion strains, locus YBR021W, strain FUR4, stronger effect = lower value 0.977 | S. cerevisiae deletion strains, locus YBR229C, strain ROT2, stronger effect = lower value 1.01 | S. cerevisiae deletion strains, locus YCL029C, strain bik1, stronger effect = lower value 1.03 | S. cerevisiae deletion strains, locus YDL035C, strain GPR1, stronger effect = lower value 1.02 | S. cerevisiae deletion strains, locus YDL074C, strain BRE1, stronger effect = lower value 1.02 | S. cerevisiae deletion strains, locus YDL101C, strain DUN1, stronger effect = lower value 1.01 | S. cerevisiae deletion strains, locus YDL134C, strain PPH21, stronger effect = lower value 1.01 | S. cerevisiae deletion strains, locus YDL185W, strain tfp1, stronger effect = lower value 1.02 | S. cerevisiae deletion strains, locus YDL192W, strain arf1, stronger effect = lower value 1.03 | S. cerevisiae deletion strains, locus YDR101C, strain arx1, stronger effect = lower value 1.02 | S. cerevisiae deletion strains, locus YDR150W, strain NUM1, stronger effect = lower value 1.01 | S. cerevisiae deletion strains, locus YDR162C, strain NBP2, stronger effect = lower value 1.01 | S. cerevisiae deletion strains, locus YDR318W, strain mcm21, stronger effect = lower value 1.02 | S. cerevisiae deletion strains, locus YDR388W, stronger effect = lower value 1.02 | S. cerevisiae deletion strains, locus YDR502C, strain sam2, stronger effect = lower value 1.02 | S. cerevisiae deletion strains, locus YEL061C, strain CIN8, stronger effect = lower value 1.01 | S. cerevisiae deletion strains, locus YER110C, stronger effect = lower value 1.03 | S. cerevisiae deletion strains, locus YER155C, strain BEM2, stronger effect = lower value 1 | S. cerevisiae deletion strains, locus YER167W, strain BCK2, stronger effect = lower value 1.01 | S. cerevisiae deletion strains, locus YGL078C, strain dbp3, stronger effect = lower value 1.02 | S. cerevisiae deletion strains, locus YGL086W, strain mad1, stronger effect = lower value 1.01 | S. cerevisiae deletion strains, locus YGL248W, strain PDE1, stronger effect = lower value 1.01 | S. cerevisiae deletion strains, locus YGR078C, strain PAC10, stronger effect = lower value 1 | S. cerevisiae deletion strains, locus YGR135W, strain pre9, stronger effect = lower value 1.02 | S. cerevisiae deletion strains, locus YGR229C, strain SMI1, stronger effect = lower value 0.99 | S. cerevisiae deletion strains, locus YGR252W, strain gcn5, stronger effect = lower value 1.03 | S. cerevisiae deletion strains, locus YHR030C, strain SLT2, stronger effect = lower value 1.01 and 0.953 | S. cerevisiae deletion strains, locus YHR079C, strain IRE1 (second series), stronger effect = lower value 1.02 | S. cerevisiae deletion strains, locus YHR079C, strain IRE1, stronger effect = lower value 0.975 | S. cerevisiae deletion strains, locus YHR094C, strain hxt1, stronger effect = lower value 1.02 | S. cerevisiae deletion strains, locus YHR129C, strain ARP1, stronger effect = lower value 1.01 | S. cerevisiae deletion strains, locus YHR200W, strain rpn10, stronger effect = lower value 1.03 | S. cerevisiae deletion strains, locus YIL066C, strain RNR3, stronger effect = lower value 1.02 | S. cerevisiae deletion strains, locus YIL073C, strain SPO22, stronger effect = lower value 1.08 | S. cerevisiae deletion strains, locus YIL125W, strain kgd1, stronger effect = lower value 1.02 | S. cerevisiae deletion strains, locus YIR030C, strain dcg1, stronger effect = lower value 1.02 | S. cerevisiae deletion strains, locus YJL095W, strain BCK1, stronger effect = lower value 1.01 and 0.981 | S. cerevisiae deletion strains, locus YJL134W, strain LCB3, stronger effect = lower value 1.01 | S. cerevisiae deletion strains, locus YJL168C, strain set2, stronger effect = lower value 1.02 | S. cerevisiae deletion strains, locus YJL187C, strain SWE1 (second series), stronger effect = lower value 1.02 | S. cerevisiae deletion strains, locus YJR043C, strain POL32, stronger effect = lower value 0.995 | S. cerevisiae deletion strains, locus YJR066W, strain TOR1, stronger effect = lower value 0.872 | S. cerevisiae deletion strains, locus YJR075W, strain HOC1, stronger effect = lower value 1 | S. cerevisiae deletion strains, locus YKL009W, strain mrt4, stronger effect = lower value 1.02 | S. cerevisiae deletion strains, locus YKL068W, stronger effect = lower value 1.03 | S. cerevisiae deletion strains, locus YKL085W, strain MDH1 (second series), stronger effect = lower value 1.01 | S. cerevisiae deletion strains, locus YKL085W, strain MDH1, stronger effect = lower value 1.01 | S. cerevisiae deletion strains, locus YKL190W, strain CNB1, stronger effect = lower value 1.01 | S. cerevisiae deletion strains, locus YKR001C, strain vps1, stronger effect = lower value 1.02 | S. cerevisiae deletion strains, locus YLR039C, strain RIC1, stronger effect = lower value 1.03 | S. cerevisiae deletion strains, locus YLR058C, strain SHM2, stronger effect = lower value 1.01 | S. cerevisiae deletion strains, locus YLR102C, strain apc9, stronger effect = lower value 1.02 | S. cerevisiae deletion strains, locus YLR113W, strain HOG1, stronger effect = lower value 1.01 | S. cerevisiae deletion strains, locus YLR262C, strain YPT6, stronger effect = lower value 1.05 | S. cerevisiae deletion strains, locus YLR268W, strain sec22, stronger effect = lower value 1.03 | S. cerevisiae deletion strains, locus YLR330W, strain CHS5, stronger effect = lower value 1.01 | S. cerevisiae deletion strains, locus YLR342W, strain FKS1 (second series), stronger effect = lower value 0.987 | S. cerevisiae deletion strains, locus YLR371W, strain rom2, stronger effect = lower value 1.01 | S. cerevisiae deletion strains, locus YLR418C, strain cdc73, stronger effect = lower value 1.04 | S. cerevisiae deletion strains, locus YML016C, strain PPZ1, stronger effect = lower value 1.01 | S. cerevisiae deletion strains, locus YML032C, strain rad52, stronger effect = lower value 1.02 | S. cerevisiae deletion strains, locus YML124C, strain tub3, stronger effect = lower value 1.03 | S. cerevisiae deletion strains, locus YMR078C, strain ctf18, stronger effect = lower value 1.04 | S. cerevisiae deletion strains, locus YMR223W, strain ubp8, stronger effect = lower value 1.01 | S. cerevisiae deletion strains, locus YMR263W, strain SAP30, stronger effect = lower value 1 | S. cerevisiae deletion strains, locus YMR307W, strain GAS1, stronger effect = lower value 0.996 | S. cerevisiae deletion strains, locus YNL067W, strain RPL9B, stronger effect = lower value 1 | S. cerevisiae deletion strains, locus YNL128W, strain TEP1, stronger effect = lower value 1.01 | S. cerevisiae deletion strains, locus YNL153C, strain GIM3, stronger effect = lower value 1 | S. cerevisiae deletion strains, locus YNL183C, strain NPR1, stronger effect = lower value 0.883 | S. cerevisiae deletion strains, locus YNL233W, strain BNI4, stronger effect = lower value 1.01 | S. cerevisiae deletion strains, locus YNL250W, strain rad50, stronger effect = lower value 1.02 | S. cerevisiae deletion strains, locus YNL271C, strain bni1, stronger effect = lower value 1.03 | S. cerevisiae deletion strains, locus YNL298W, strain CLA4, stronger effect = lower value 1.04 | S. cerevisiae deletion strains, locus YNL307C, strain MCK1, stronger effect = lower value 1.03 | S. cerevisiae deletion strains, locus YNL322C, strain KRE1, stronger effect = lower value 1.01 | S. cerevisiae deletion strains, locus YNR052C, strain pop2, stronger effect = lower value 1.03 | S. cerevisiae deletion strains, locus YOL006C, strain TOP1, stronger effect = lower value 1.03 | S. cerevisiae deletion strains, locus YOL012C, strain htz1 1.51 | S. cerevisiae deletion strains, locus YOL147C, strain pex11, stronger effect = lower value 1.02 | S. cerevisiae deletion strains, locus YOR061W, strain CKA2, stronger effect = lower value 1.01 | S. cerevisiae deletion strains, locus YOR069W, strain VPS5, stronger effect = lower value 1 | S. cerevisiae deletion strains, locus YOR136W, strain idh2, stronger effect = lower value 1.02 | S. cerevisiae deletion strains, locus YOR144C, strain elg1, stronger effect = lower value 1.02 | S. cerevisiae deletion strains, locus YOR184W, strain ser1, stronger effect = lower value 1.03 | S. cerevisiae deletion strains, locus YOR231W, strain MKK1, stronger effect = lower value 0.979 | S. cerevisiae deletion strains, locus YOR316C, strain cot1, stronger effect = lower value 1.02 | S. cerevisiae deletion strains, locus YPL055C, strain LGE1, stronger effect = lower value 1 | S. cerevisiae deletion strains, locus YPL241C, strain CIN2, stronger effect = lower value 1.01 | S. cerevisiae deletion strains, locus YPL256C, strain CLN2, stronger effect = lower value 0.941 | S. cerevisiae deletion strains, locus YPR119W, strain clb2, stronger effect = lower value 1.02 | S. cerevisiae deletion strains, locus YPR141C, strain kar3, stronger effect = lower value 1.03 | S. cerevisiae deletion strains, locus YPR163C, strain tif3, stronger effect = lower value 1.02 | S. cerevisiae deletion strains, locus YPR167C, strain met16, stronger effect = lower value 1.01 | S. cerevisiae deletion strains, strain wtn01, stronger effect = lower value 1.02 | S. cerevisiae strains, strain wild type, stronger effect = lower value 1
